Test results from paper PMC7826789 (International Journal of Molecular Sciences, 2021).

How the values were obtained:
Details in all cases: Compound Concentration (nM):1000
MET(Y1235D) = system: MET(Y1235D)
MET = system: MET
MINK = system: T1, MINK
T1 construct: gene MINK1

MKK7 = system: T2, MKK7
T2 construct: gene MAP2K7

MKNK1 = system: MKNK1
MKNK2 = system: MKNK2
MLCK = system: T3, MLCK
T3 construct: gene MYLK3

MLK1 = system: T4, MLK1
T4 construct: gene MAP3K9

MLK2 = system: T5, MLK2
T5 construct: gene MAP3K10

MLK3 = system: T6, MLK3
T6 construct: gene MAP3K11
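Note: KINOMEscan scanMAX binding as percent activity remaining versus control; lower means stronger binding.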

Row | SMILES | Percent Control (MET(Y1235D)) [%] | Percent Control (MET) [%] | Percent Control (MINK) [%] | Percent Control (MKK7) [%] | Percent Control (MKNK1) [%] | Percent Control (MKNK2) [%] | Percent Control (MLCK) [%] | Percent Control (MLK1) [%] | Percent Control (MLK2) [%] | Percent Control (MLK3) [%]
1 | Nc1ncnc2occ(-c3ccc(NC(=O)Nc4cc(C(F)(F)F)ccc4F)cc3)c12 [GW770249X] | 60 | 89 | 52 | 100 | 55 | 3.9 | 88 | 66 | 18 | 54
2 | COc1cc(C=NNc2ncnc3c2cnn3-c2ccccc2)ccc1O [GW513184X] | 57 | 36 | 48 | 100 | 100 | 50 | 98 | 48 | 83 | 50
3 | COc1ccc(COc2ccc(Cc3cnc(N)nc3N)cc2OC)cc1 [GW632580X] | 100 | 95 | 85 | 80 | 76 | 100 | 100 | 85 | 53 | 90
4 | COc1cc(N2CCN(C(C)C)CC2)ccc1Nc1nc(Nc2ccc(F)cc2C(=O)NC[C@@H](O)CO)c2cc[nH]c2n1 [GSK1392956A] | 100 | 100 | 80 | 100 | 61 | 97 | 96 | 100 | 100 | 100
5 | O=C(Nc1n[nH]c2nc(-c3ccc(O)cc3)c(Br)cc12)C1CC1 [SB-725317] | 100 | 100 | 42 | 100 | 49 | 90 | 67 | 100 | 100 | 100
6 | CN(C)CCNC(=O)Nc1ccc(N(C)c2ccnc(Nc3ccc(CS(C)(=O)=O)cc3)n2)cc1.Cl [GW830900A] | 57 | 21 | 59 | 100 | 100 | 53 | 100 | 97 | 99 | 100
7 | NS(=O)(=O)c1ccc(N/N=C2\C(=O)Nc3ccc(C(=O)NCc4ccncc4)cc32)cc1 [GW300657X] | 91 | 100 | 34 | 93 | 56 | 78 | 45 | 89 | 99 | 100
8 | CN1CCN(C(=O)c2ccc(NC(=O)Nc3ccc(N(C)c4ccnc(Nc5ccc(CS(C)(=O)=O)cc5)n4)cc3)cc2)CC1.Cl [GW830263A] | 4.4 | 8.8 | 18 | 95 | 65 | 4.2 | 86 | 86 | 82 | 91
9 | NS(=O)(=O)c1ccc(N/N=C2\C(=O)Nc3ccc(Cl)cc32)cc1 [GW280670X] | 100 | 100 | 25 | 100 | 100 | 100 | 85 | 100 | 98 | 96
10 | C[C@@H](Oc1cc(-n2cnc3ccc(OC4CCN(C)CC4)cc32)sc1C(N)=O)c1ccccc1Cl [GSK579289A] | 98 | 58 | 75 | 78 | 71 | 60 | 72 | 39 | 86 | 100
11 | CN(C)c1cc2c(Nc3ccc4c(cnn4Cc4ccccc4)c3)ncnc2cn1 [GW282974X] | 100 | 94 | 100 | 95 | 74 |  | 98 | 89 | 95 | 100
12 | COc1ccc2cc(-c3c(-c4ccncc4)nc(-c4ccc(S(C)(=O)=O)cc4C)n3C)ccc2c1 [SB-633825] | 100 | 80 | 43 | 89 | 66 | 73 | 90 | 63 | 79 | 82
13 | CC1=C(C(=O)Nc2ccc3[nH]ncc3c2)C(c2ccc3ccccc3c2)CC(=O)N1 (stereo not drawn) [GSK270822A] | 87 | 47 | 87 | 75 | 75 | 73 | 92 | 68 | 100 | 76
14 | NS(=O)(=O)c1ccc(N/N=C2\C(=O)Nc3ccc(C(=O)NCCc4c[nH]cn4)cc32)cc1 [GW300660X] | 100 | 100 | 43 | 100 | 100 | 100 | 100 | 100 | 100 | 100
15 | COc1cc2ncnc(Nc3ccc4c(cnn4Cc4ccccc4)c3)c2cc1OC.Cl [GW282449A] | 100 | 100 | 87 | 100 | 100 | 76 | 100 | 100 | 100 | 100
16 | Cl.O=C(Nc1ccc(Oc2ccc3[nH]c(NC(=O)c4ccco4)nc3c2)cc1)Nc1cc(C(F)(F)F)ccc1F [GW683134A] | 6.6 | 17 | 99 | 100 | 48 | 12 | 100 | 64 | 82 | 67
17 | COc1cccc(-c2c[nH]c3c(N/N=C/c4ccncc4)ncnc23)c1 [GW814408X] | 75 | 64 | 33 | 100 | 57 | 30 | 95 | 61 | 76 | 73
18 | COC(=O)Nc1nc2ccc(Oc3ccc(NC(=O)Nc4cc(C(F)(F)F)ccc4F)cc3)cc2s1.Cl [GW693917A] | 6.6 | 33 | 79 | 97 | 45 | 31 | 99 | 97 | 85 | 100
19 | CCS(=O)(=O)c1ccc(OC)c(Nc2ncc(-c3cccc(OC)c3)o2)c1 [GW580509X] | 100 | 100 | 70 | 100 | 100 | 94 | 100 | 100 | 100 | 96
20 | Cl.O=S1CCN(Cc2ccc(-c3ccc4ncnc(Nc5ccc(OCc6ccccc6)c(F)c5)c4c3)o2)CC1 [GW576924A] | 100 | 100 | 89 | 51 | 82 | 100 | 100 | 100 | 100 | 100

Row | SMILES | Percent Control (MET(Y1235D)) [%] | Percent Control (MET) [%] | Percent Control (MINK) [%] | Percent Control (MKK7) [%] | Percent Control (MKNK1) [%] | Percent Control (MKNK2) [%] | Percent Control (MLCK) [%] | Percent Control (MLK1) [%] | Percent Control (MLK2) [%] | Percent Control (MLK3) [%]
21 | O=C1Nc2ccc(C(=O)c3ccco3)cc2C1=Cc1cc(Cl)c(O)c(Cl)c1 [GW406108X] | 100 | 67 | 13 | 78 | 72 | 89 | 100 | 97 | 100 | 95
22 | CCS(=O)(=O)c1ccc(OC)c(Nc2ncc(-c3cccc(F)c3)o2)c1 [GW621970X] | 100 | 100 | 72 | 100 | 70 | 100 | 100 | 100 | 95 | 100
23 | COc1cc(C)c(N(C)C(=O)CN(C)C)cc1Nc1nc(Nc2cccc(F)c2C(N)=O)c2cc[nH]c2n1 [GSK2219385] | 99 | 65 | 86 | 97 | 75 | 98 | 78 | 55 | 100 | 100
24 | COc1ccc2c(-c3ccnc(Nc4cccc(OC(F)(F)F)c4)n3)cnn2n1 [GW810372X] | 100 | 100 | 93 | 100 | 73 | 100 | 100 | 100 | 74 | 100
25 | Cl.O=C(Nc1ccc(Oc2ccc3[nH]c(NC(=O)c4ccccc4)nc3c2)cc1)Nc1cc(C(F)(F)F)ccc1F [GW709042A] | 59 | 64 | 93 | 100 | 64 | 26 | 100 | 100 | 47 | 73
26 | COc1ccc2[nH]c3c4[nH]c5ccc(OC)cc5c4c4c(c3c2c1)C(=O)NC4=O [GW296115X] | 76 | 78 | 1.7 | 88 | 92 | 54 | 16 | 2.2 | 83 | 5.6
27 | COc1cccc(-n2ncc3c(N/N=C/c4ccncc4)ncnc32)c1 [GW784752X] | 94 | 91 | 67 | 100 | 47 | 59 | 98 | 100 | 73 | 100
28 | CC(C)COC(=O)c1ccc2c(c1)/C(=C/Nc1ccc(S(N)(=O)=O)cc1)C(=O)N2 [GW416981X] | 94 | 100 | 37 | 100 | 100 | 100 | 100 | 100 | 96 | 100
29 | CC1=C(C(=O)Nc2ccc3[nH]ncc3c2)C(c2ccc(Cl)c(Cl)c2)CC(=O)N1 (stereo not drawn) [GSK299115A] | 97 | 97 | 69 | 90 | 81 | 66 | 99 | 70 | 86 | 97
30 | COc1ccccc1-c1cc(/C=C2\C(=O)Nc3ncc(Br)cc32)cc(Br)c1O [GW442130X] | 100 | 92 | 93 | 100 | 100 | 100 | 100 | 99 | 100 | 100
31 | Cl.O=C(O[C@H]1CN[C@H](C#Cc2cc3ncnc(Nc4ccc5c(cnn5Cc5ccccc5)c4)c3s2)C1)N1CCOCC1 [GSK200398A] | 100 | 100 | 98 | 75 | 70 | 47 | 100 | 100 | 100 | 92
32 | Cc1cc(O)cc(C)c1/C=C/c1cncc(C(N)=O)c1 [GW435821X] | 100 | 100 | 87 | 100 | 69 | 31 | 100 | 100 | 56 | 100
33 | C/C(Nc1ccc(S(N)(=O)=O)cc1)=C1/C(=O)Nc2ccccc21 [GW335962X] | 100 | 72 | 2.8 | 91 | 74 | 100 | 69 | 77 | 75 | 98
34 | CCc1ccc(Oc2nccc(-c3c(-c4ccc(F)cc4)ncn3C3CCNCC3)n2)cc1 [SB-242719] | 100 | 93 | 36 | 90 | 83 | 100 | 76 | 85 | 100 | 71
35 | COc1cc(/C=N/Nc2ncnc3[nH]ncc23)ccc1O [GW578748X] | 83 | 100 | 39 | 100 | 78 | 38 | 90 | 66 | 51 | 43
36 | NS(=O)(=O)c1ccc(N/N=C2\C(=O)Nc3ccc(-c4cnco4)cc32)cc1 [GW276655] | 100 | 94 | 3.8 | 93 | 93 | 71 | 19 | 73 | 64 | 96
37 | Cl.c1ccc(Cc2nc3ccc(Nc4ncnc5ccccc45)cc3[nH]2)cc1 [GR269666A] | 91 | 100 | 92 | 100 | 86 | 100 | 100 | 100 | 100 | 91
38 | NS(=O)(=O)c1ccc(Nc2ncc(-c3ccccc3)o2)cc1 [GW572399X] | 100 | 100 | 40 | 100 | 39 | 53 | 100 | 100 | 100 | 100
39 | CCn1c(-c2nonc2N)nc2c(C#CC(C)(C)O)nc(OCCNC)cc21.Cl [GSK949675] | 100 | 97 | 100 | 100 | 98 | 100 | 100 | 100 | 100 | 100
40 | COc1cc2ncn(-c3cc(O[C@H](C)c4ccccc4Cl)c(C(N)=O)s3)c2cc1OC [GSK237701A] | 71 | 78 | 55 | 97 | 73 | 77 | 97 | 64 | 95 | 92
